miR-122 inh – activators of miR-122 sensor in Huh7 cells | Huh7 psiCHECK-miR122 Renilla luciferase sensor, 48 h | activation, % at 12.5 µM | 340,000 compounds, 0.14% hits | AID 623901;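 active means mean activation of 30% or more, with every replicate also reaching 30%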;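 further: 0% = median of neutral control wells and 100% = median of positive control wells; higher luciferase signal means stronger suppression of miR-122 activity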
* hit, by the source's call. This excerpt belongs to a sample that is enriched for hits.

SMILES	miR-122 inh
Cc1ccc(-c2cnc3c(c2)C(=O)N([C@H](C)CO)C[C@@H](C)[C@H](CN(C)CC2CCCCC2)O3)cc1	32*
COc1cccc(C#Cc2ccc3c(c2)O[C@@H](CN(C)C(=O)CN2CCOCC2)[C@H](C)CN([C@H](C)CO)S3(=O)=O)c1	-7
CC(C)NC(=O)N(C)C[C@H]1Oc2ncc(C3=CCCCC3)cc2C(=O)N([C@H](C)CO)C[C@@H]1C	-6
CCNC(=O)C[C@@H]1CC[C@@H]2[C@@H](COc3ccc(NC(=O)C4CCCCC4)cc3C(=O)N2C)O1	33*
COCC(=O)N(C)C[C@@H]1Oc2ncc(C#Cc3ccccc3OC)cc2C(=O)N([C@H](C)CO)C[C@@H]1C	4
COCC(=O)N(C)C[C@@H]1Oc2ncc(/C=C/c3ccccc3)cc2C(=O)N([C@@H](C)CO)C[C@H]1C	2
COCC#Cc1cnc2c(c1)C(=O)N([C@@H](C)CO)C[C@@H](C)[C@H](CN(C)C(=O)Cc1ccccc1)O2	1
O=S(=O)(Nc1cccc2ncccc12)c1cccs1	-234
CCNc1nc(N)nc(Oc2ccc(OCCOc3ccccc3)nn2)n1	-151
C[C@H]1CN([C@@H](C)CO)C(=O)c2cccc(NC(=O)C3CCOCC3)c2O[C@@H]1CN(C)Cc1ccc(C(F)(F)F)cc1	-105
CCCNC(=O)N(C)C[C@H]1Oc2cc(Br)ccc2S(=O)(=O)N([C@H](C)CO)C[C@@H]1C	-2
COc1ccccc1C#Cc1ccc2c(c1)O[C@@H](CN(C)Cc1cncnc1)[C@@H](C)CN([C@@H](C)CO)S2(=O)=O	4
CC(C)NC(=O)Nc1ccc2c(c1)C(=O)N(C)[C@@H]1CC[C@H](CC(=O)NCC(F)(F)F)O[C@H]1CO2	37*
C[C@@H](O)C#Cc1ccc2c(c1)O[C@H](CN(C)Cc1cncnc1)[C@@H](C)CN([C@@H](C)CO)S2(=O)=O	0
CCC(=O)N(C)C[C@H]1Oc2ncc(C#Cc3cccnc3)cc2C(=O)N([C@@H](C)CO)C[C@@H]1C	-4
C[C@@H]1CN([C@@H](C)CO)C(=O)c2cc(C#CC3(O)CCCC3)cnc2O[C@@H]1CN(C)Cc1cncnc1	4
CNC[C@@H]1Oc2cc(C#Cc3cccc(OC)c3)ccc2S(=O)(=O)N([C@H](C)CO)C[C@H]1C	2
COc1ccc(-c2ccc3c(c2)O[C@H](CN(C)C(=O)c2ccccc2F)[C@H](C)CN([C@@H](C)CO)S3(=O)=O)cc1	13
COCC(=O)N(C)C[C@H]1Oc2cc(-c3cncnc3)ccc2S(=O)(=O)N([C@H](C)CO)C[C@H]1C	0
COc1cc(/C=C2/CCC/C(=C\c3cc(O)c(OC)c(Cl)c3)C2=O)cc(Cl)c1O	-113
CCCC(=O)Nc1nc2ccc(S(=O)(=O)N3CCCCC3)cc2s1	-118
C[C@H](CO)N1C[C@H](C)[C@H](CN(C)CC2CCOCC2)Oc2ncc(C#Cc3ccc(F)cc3)cc2C1=O	6
COc1cccc(-c2ccc3c(c2)O[C@H](CN(C)CC2CC2)[C@H](C)CN([C@H](C)CO)S3(=O)=O)c1	-12
CC(=O)N(C)C[C@@H]1Oc2cc(C#CC3CCCCC3)ccc2S(=O)(=O)N([C@@H](C)CO)C[C@H]1C	-3
C[C@H](CO)N1C[C@H](C)[C@@H](CN(C)Cc2ccccn2)Oc2cc(Br)ccc2S1(=O)=O	-7
SMILES	miR-122 inh
C[C@@H]1CN([C@H](C)CO)S(=O)(=O)c2ccc(-c3ccccc3)cc2O[C@@H]1CN(C)C(=O)c1ccc2c(c1)OCO2	36*
C[C@@H]1CN([C@H](C)CO)S(=O)(=O)c2ccc(-c3ccc(C(=O)N(C)C)cc3)cc2O[C@@H]1CN(C)C(=O)C1CCOCC1	20
C[C@H](CO)N1C[C@H](C)[C@@H](CN(C)Cc2cncnc2)Oc2cc(-c3ccncc3)ccc2S1(=O)=O	-6
C[C@@H]1CN([C@H](C)CO)C(=O)c2cc(C#Cc3ccccn3)cnc2O[C@@H]1CN(C)Cc1cncnc1	7
COc1ccc(C#Cc2cnc3c(c2)C(=O)N([C@H](C)CO)C[C@H](C)[C@H](CN(C)C(=O)Nc2ccc(F)cc2)O3)cc1OC	3
O=C1NC(=S)S/C1=C\C=C\c1ccc([N+](=O)[O-])o1	-105
COCCNC(=O)C[C@@H]1CC[C@H]2[C@H](COc3ccc(NC(=O)Cc4ccccc4)cc3C(=O)N2C)O1	-107
CCC(=O)N1C[C@H](C)[C@H](OC)CN(C)C(=O)c2ccc(NC(=O)C3CCCCC3)cc2OC[C@@H]1C	1
O=C1C(Oc2ccccc2)C(c2ccc3c(c2)OCO3)N1CCc1ccc(F)cc1 (stereo not drawn)	-238
CCCNC(=O)N(C)C[C@H]1Oc2cc(C#Cc3ccccn3)ccc2S(=O)(=O)N([C@H](C)CO)C[C@H]1C	7
C[C@H]1CN([C@@H](C)CO)S(=O)(=O)c2ccc(-c3ccncc3)cc2O[C@@H]1CN(C)Cc1ccccn1	-7
COc1cccc(N2CCN(C(=S)Nc3cccc(C)c3)CC2)c1	-121
O=C(NC[C@@H]1[C@H](c2ccccc2)[C@@H](CO)N1C(=O)C1CC1)NC1CCCC1	-108
C[C@H](CO)N1C[C@H](C)[C@H](CN(C)CC2CCCCC2)Oc2ccc(NC(=O)Nc3ccc(C(F)(F)F)cc3)cc2C1=O	44*
COc1ccc(Oc2ccc(N/C=C3\CCCC3=O)cc2)cc1	36*
COC(=O)c1ccc(NS(=O)(=O)c2cc(C)ccc2OC)cc1	-150
COc1ccccc1-c1ccc2c(c1)O[C@@H](CN(C)S(=O)(=O)c1ccc(F)cc1)[C@@H](C)CN([C@@H](C)CO)S2(=O)=O	36*
Cc1cc2[nH]c3c4ccccc4nc(C)c3c2cc1C	72*
C[C@@H]1CN([C@H](C)CO)C(=O)c2cc(-c3cccc(F)c3)cnc2O[C@@H]1CN(C)C(=O)Nc1ccccc1F	-5
O=C(NC(NC(=S)Nc1c(Cl)cccc1Cl)C(Cl)(Cl)Cl)c1cccc([N+](=O)[O-])c1 (stereo not drawn)	-174
COc1cc(-c2nnc3sc(C4CCCCC4)nn23)cc(OC)c1OC	32*
CC(=O)Nc1ccc2c(c1)C(=O)N(C)[C@@H]1CC[C@@H](CC(=O)NCc3ccc(Cl)cc3)O[C@H]1CO2	68*
CCCC(=O)Nc1ccc2c(c1)OC[C@H](C)N(C(C)=O)C[C@@H](C)[C@@H](OC)CN(C)C2=O	2
C[C@H](CO)N1C[C@H](C)[C@H](CN(C)C(=O)Nc2cccc3ccccc23)Oc2ncc(-c3ccc(F)cc3)cc2C1=O	8
CC1(C)CC(=O)c2cnc(NC(=O)c3ccco3)nc2C1	38*
CCOc1ccc(S(=O)(=O)N2CCC(C(N)=O)CC2)c2ccccc12	-90
C[C@@H]1CN([C@H](C)CO)S(=O)(=O)c2ccc(C#Cc3cccnc3)cc2O[C@H]1CN(C)CC1CCOCC1	-6
C[C@H](CO)N1C[C@H](C)[C@@H](CN(C)Cc2ccc(F)cc2)Oc2cc(C#Cc3ccccn3)ccc2S1(=O)=O	-24

Compound activity from PubChem BioAssay.
